Assay results published in PubChem BioAssay (EPA / NIEHS).
The source made the active and inactive calls. How the source made its calls: active means hit-call score of the fitted dose curve at least 0.9, where 1 is the maximum; inactive means score below 0.9.

Experiment: ATG_E_Box_CIS: Attagene CIS-FACTORIAL HepG2 Assay for human Enhancer Box (E-box) (AID 2282936)
Details: HepG2 E-box cis-reporter transcription, actives raise or lower the signal
Method in brief: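 First, HepG2 cells receive multiple cis-regulated reporter constructs by transient transfection. Next, chemicals are applied for 24 h. Finally, reporter mRNA is quantified via RT-PCR and capillary electrophoresis, with DMSO as baseline.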

outcome, inactive:
C=CC(C)(C)C, CCCCCCCCCCCCCOP(=O)(O)O, CC(C)=CCC[C@H](C)CCO, NC(=O)OCC(COC(N)=O)c1ccccc1, CCCCC(CC)COCC1CO1 (stereo not given), CC(=O)OCC(=O)[C@@]12N=C(C)O[C@@H]1C[C@H]1[C@@H]3CCC4=CC(=O)C=C[C@]4(C)[C@H]3[C@@H](O)C[C@@]12C, CC=CC(=O)N(CC)c1ccccc1C, CN1C(=O)N(C)C(O)C1O (stereo not given), COc1ccc2nc(N)sc2c1, CCOCC(=O)O, OC1CCCC1, O=c1c2ccccc2oc2ccccc12, Cc1ccc(C(C)c2ccc(C)c(C)c2)cc1C, CC(C)CCCC(C)CC=O (stereo not given), CC(=O)NS(=O)(=O)c1ccc(N)cc1, CCCCCCCC/C=C\CCCCCCCC(=O)OCCO, O=C1c2ccccc2C(=O)C1c1nc2ccccc2c(Br)c1O, C[C@]12CCC(=O)C=C1CC[C@@H]1[C@@H]2C(=O)C[C@@]2(C)[C@H]1CC[C@]2(O)C(=O)CO, CCN(CC#N)c1cccc(C)c1, CC1(C)S[C@@H]2[C@H](NC(=O)COc3ccccc3)C(=O)N2[C@H]1C(=O)O, COc1c2ccoc2cc2oc(=O)ccc12, O=c1[nH]nc(-c2ccc([N+](=O)[O-])o2)o1, C=C[Si](OC(C)=O)(OC(C)=O)OC(C)=O, COc1cc(NC(=O)CC(C)=O)c(OC)cc1Cl, O=C(O)CCCC[C@@H]1SC[C@@H]2NC(=O)N[C@@H]21, CCCNC(=O)NS(=O)(=O)c1ccc(Cl)cc1, C=C(C)C(=O)OCCOc1ccccc1, CC(C)(C)C(=O)CCc1ccc(Cl)cc1, COC(=O)/C=C\C(=O)O, [Cl][Nd]([Cl])[Cl], NCCCN1CCN(CCCN)CC1, CCCCC(CC)COC(=O)c1ccccc1O (stereo not given), CCCOC(=O)CCCCC(=O)OCCC, CCOC(=O)N1CCC(=C2c3ccc(Cl)cc3CCc3cccnc32)CC1, CNC(=S)N(C)C, C[C@]12C=CC(=O)C=C1CC[C@@H]1[C@@H]2[C@@H](O)C[C@@]2(C)[C@H]1CC[C@]2(O)C(=O)CO, Cc1ccc(C(C)(C)C)cc1

AC50, active:
Nc1ncn([C@@H]2O[C@H](CO)[C@@H](O)[C@H]2O)c(=O)n1 27.5 µM, COc1ccc(C(Cl)=C(c2ccc(OC)cc2)c2ccc(OC)cc2)cc1 21.8 µM, c1ccc(-c2ccccn2)nc1 61.2 µM

Experiment: ATG_M_61_CIS: Attagene CIS-FACTORIAL HepG2 Assay for M61 Transcription Factor (Internal Marker) (AID 2282937)
Details: HepG2 Attagene CIS-FACTORIAL M61 internal marker reporter; actives raise or lower the signal
Method in brief: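 Human liver HepG2, transient MRTU transfection (cis promoter elements), 24 h compound. Total RNA → oligo(dT) RT → PCR → FAM label → HpaI → CE. Internal background marker; bidirectional fitting, DMSO = baseline.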

outcome, inactive:
C=CC(C)(C)C, CCCCCCCCCCCCCOP(=O)(O)O, CC(C)=CCC[C@H](C)CCO, NC(=O)OCC(COC(N)=O)c1ccccc1, CCCCC(CC)COCC1CO1 (stereo not given), CC(=O)OCC(=O)[C@@]12N=C(C)O[C@@H]1C[C@H]1[C@@H]3CCC4=CC(=O)C=C[C@]4(C)[C@H]3[C@@H](O)C[C@@]12C, CC=CC(=O)N(CC)c1ccccc1C, CN1C(=O)N(C)C(O)C1O (stereo not given), COc1ccc2nc(N)sc2c1, CCOCC(=O)O, Nc1ncn([C@@H]2O[C@H](CO)[C@@H](O)[C@H]2O)c(=O)n1, OC1CCCC1, O=c1c2ccccc2oc2ccccc12, Cc1ccc(C(C)c2ccc(C)c(C)c2)cc1C, CC(C)CCCC(C)CC=O (stereo not given), CC(=O)NS(=O)(=O)c1ccc(N)cc1, CCCCCCCC/C=C\CCCCCCCC(=O)OCCO, O=C1c2ccccc2C(=O)C1c1nc2ccccc2c(Br)c1O, C[C@]12CCC(=O)C=C1CC[C@@H]1[C@@H]2C(=O)C[C@@]2(C)[C@H]1CC[C@]2(O)C(=O)CO, CCN(CC#N)c1cccc(C)c1, CC1(C)S[C@@H]2[C@H](NC(=O)COc3ccccc3)C(=O)N2[C@H]1C(=O)O, COc1c2ccoc2cc2oc(=O)ccc12, O=c1[nH]nc(-c2ccc([N+](=O)[O-])o2)o1, C=C[Si](OC(C)=O)(OC(C)=O)OC(C)=O, COc1cc(NC(=O)CC(C)=O)c(OC)cc1Cl, O=C(O)CCCC[C@@H]1SC[C@@H]2NC(=O)N[C@@H]21, CCCNC(=O)NS(=O)(=O)c1ccc(Cl)cc1, C=C(C)C(=O)OCCOc1ccccc1, CC(C)(C)C(=O)CCc1ccc(Cl)cc1, COC(=O)/C=C\C(=O)O, [Cl][Nd]([Cl])[Cl], NCCCN1CCN(CCCN)CC1, CCCCC(CC)COC(=O)c1ccccc1O (stereo not given), COc1ccc(C(Cl)=C(c2ccc(OC)cc2)c2ccc(OC)cc2)cc1, CCCOC(=O)CCCCC(=O)OCCC, CCOC(=O)N1CCC(=C2c3ccc(Cl)cc3CCc3cccnc32)CC1, c1ccc(-c2ccccn2)nc1, CNC(=S)N(C)C, C[C@]12C=CC(=O)C=C1CC[C@@H]1[C@@H]2[C@@H](O)C[C@@]2(C)[C@H]1CC[C@]2(O)C(=O)CO, Cc1ccc(C(C)(C)C)cc1
